The supplement of paper PMC7156485
± gives the standard deviation of the averaged measurements.

Tests used:
Conditions in all cases: concentration: 10 µM; 24 h
HCC1569 [1] = test: cell number relative to DMSO (% of DMSO); higher = more cells (less growth inhibition / toxicity)
Procedure, shortened: (§1)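 Compounds were applied at 10 µM for 24 h at 37 °C, in triplicate, to HCC1569 and TDF cells. The cells were then fixed and stained for H1.0, and nuclei were counterstained with DAPI. Nuclear H1.0 intensity or cell number is reported relative to the plate control as a percent, taking the median of replicates. Smoothing for positional effects was applied to HCC1569 values only.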

TDF [2] = test: as above
Procedure, shortened: as §1

TDF [3] = test: H1.0 immunofluorescence intensity relative to DMSO (% of DMSO); higher = stronger H1.0 induction, active = 120 or more
Procedure, shortened: as §1

HCC1569 [4] = test: H1.0 immunofluorescence intensity relative to DMSO (% of DMSO); higher = stronger H1.0 induction, active = 140 or more
Procedure, shortened: as §1
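For H1.0 immunofluorescence intensity relative to DMSO in this document: TDF is a line of transformed human dermal fibroblasts of mesenchymal origin.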
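For cell number relative to DMSO in this document: TDF denotes transformed human dermal fibroblasts of mesenchymal origin.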

Structure (SMILES)	cell number (HCC1569 [1])	cell number (TDF [2])	H1.0 immunofluorescence intensity (TDF [3])	H1.0 immunofluorescence intensity (HCC1569 [4])
CCCCCCCCCCCCCCCC(=O)NCCO [Palmitoylethanolamide]	104	101	92.4 (inactive)	90.6 (inactive)
Br.Br.N=C(N)SCCc1ccc(CCSC(=N)N)cc1 [1,4-PBIT dihydrobromide]	96.8	101	92 (inactive)	105 (inactive)
CCCCCCCCCCCCCCCC(=O)OCC(O)C1OC(=O)C(O)=C1O (stereo not drawn) [Ascorbyl palmitate]	98.6	105	96.1 (inactive)	102 (inactive)
CCCCCCCCC=CCCCCCCCCCCCCCC(=O)O [15(Z)-Tetracosenoic acid]	103	98.8	94.8 (inactive)	99.1 (inactive)
O=C(O)c1cn(C2CC2)c2cc(N3CCNCC3)c(F)cc2c1=O [Ciprofloxacin]	105	107	91.7 (inactive)	102 (inactive)
O=C(O)Cc1c[nH]c2ccc(O)cc12 [(5-hydroxy-3H-indol-3-yl)acetic acid]	105	94.7	94.7 (inactive)	103 (inactive)
CC(C)(C(=O)O)c1ccc(C(O)CCCN2CCC(C(O)(c3ccccc3)c3ccccc3)CC2)cc1.Cl (stereo not drawn) [Fexofenadine hydrochloride]	105	111	91.2 (inactive)	90.5 (inactive)
Nc1nc(Cl)nc2c1ncn2C1OC(CO)C(O)C1O (stereo not drawn) [2-Chloroadenosine]	99.3	119	87.8 (inactive)	89 (inactive)
Cc1ccc(C(=O)c2cc(O)c(O)c([N+](=O)[O-])c2)cc1 [Tolcapone]	101	92.1	93.3 (inactive)	112 (inactive)
Br.Br.N=C(N)SCCc1cnc[nH]1 [Imetit dihydrobromide]	103	103	94.8 (inactive)	80.5 (inactive)
COc1cc2c(Nc3ccc(Br)cc3F)ncnc2cc1OCC1CCN(C)CC1 [Vandetanib]	54.4	65.4	108 (inactive)	142 (active)
COc1cc(Nc2c(C#N)cnc3cc(OCCCN4CCN(C)CC4)c(OC)cc23)c(Cl)cc1Cl [Bosutinib]	67	7.38	135 (active)	39.6 (inactive)
CCCCCC=CCC=CCC=CCCCCC(=O)O [6(Z), 9(Z), 12(Z)-Octadecatrienoic Acid]	101	93.2	91.1 (inactive)	105 (inactive)
CC(O)CCCC(O)C=CC1C(O)CC(=O)C1CC=CCCCC(=O)O [19(R)-Hydroxy-prostaglandin E2]	98.1	92.7	95.7 (inactive)	92.1 (inactive)
NC(=O)c1cc[n+](CC2=C(C(=O)[O-])N3C(=O)C(NC(=O)C(c4ccccc4)S(=O)(=O)[O-])C3SC2)cc1.[Na+] (stereo not drawn) [Cefsulodin sodium salt hydrate]	99.1	104	94.6 (inactive)	94.3 (inactive)
CC1c2cccc(O)c2C(O)=C2C(=O)C3(O)C(O)=C(C(N)=O)C(=O)C(N(C)C)C3C(O)C21 (stereo not drawn) [Doxycycline]	101	93.9	108 (inactive)	115 (inactive)
CN(C)c1cc2c(Nc3ccc4c(cnn4Cc4ccccc4)c3)ncnc2cn1	82.9	90.4	113 (inactive)	118 (inactive)
NCC1OC(OC2C(CO)OC(OC3C(O)C(N)CC(N)C3OC3OC(CO)C(O)C(O)C3N)C2O)C(N)C(O)C1O.O=S(=O)(O)O (stereo not drawn) [Paromomycin sulfate]	105	106	93.7 (inactive)	101 (inactive)
CCCCCCCCCCCCCC=CC(O)C(CO)NC(C)=O (stereo not drawn) [C2 Ceramide]	101	107	94.8 (inactive)	102 (inactive)
C=CC(C)(C=Cc1ccc(O)cc1)CCC=C(C)C (stereo not drawn) [Bakuchiol]	84.7 ± 3.6	91.2 ± 4.6	97.7 (inactive)	96.8 (inactive)
COc1cc2nc(N3CCN(C(=O)c4ccco4)CC3)nc(N)c2cc1OC.Cl [Prazosin hydrochloride]	91.9	99.8	93.6 (inactive)	106 (inactive)
CC(C)(C)NC(=O)C1CCC2C3CCC4NC(=O)C=CC4(C)C3CCC12C (stereo not drawn) [Finasteride]	102	97.4	95.4 (inactive)	108 (inactive)
